In PubChem BioAssay (Tox21):
Values joined by “and” are separate entries in the source; they are usually repeats but may differ in a detail not shown here. Equal entries are not always repeated. Inconclusive results are not listed. Active and inactive are the calls of the source. Calls follow the shape of the dose curve; as a rule, active = well fitted curve in the direction sought with a large enough effect in the repeat runs; inconclusive = weak or mixed curves; inactive = no such curve, though single readings can be large; an effect the other way counts as inactive or inconclusive.

Legend:
[1] = A CellTox Green Cytotoxicity Assay to monitor cytotoxicity in HEK293 cells - 40 hour (AID 1224871); also: nearly all actives have a fitted effect of over 45% in size; also: potency is read from the fitted curve at half-maximal effect
Procedure, shortened: (§1)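 Read-out: fluorescence of a cell-impermeant cyanine dye staining DNA of dead cells, proportional to cytotoxicity. HEK293, 600 cells/well with reagent, compound (23 nL DMSO) added after 5 h; reads at 0, 8, 16, 24, 32, 40 h.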

[2] = qHTS RealTime-Glo MT Cell Viability Assay in HEK293 cells - 16 hour (AID 1224872); also: nearly all actives have a fitted effect of over 50% in size; also: potency is read from the fitted curve at half-maximal effect
Procedure, shortened: (§2)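 Homogeneous bioluminescent viability format in HEK293 cells (600 cells/well). Following 5 h at 37 C/5% CO2, 23 nL compound was pintooled; the signal was measured repeatedly during 40 h incubation.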

[3] = qHTS RealTime-Glo MT Cell Viability Assay in HEK293 cells - 40 hour (AID 1224874); conditions: RealTime-Glo luminescence; max response: stronger effect = lower value; also: nearly all actives have a fitted effect of over 50% in size; also: potency is read from the fitted curve at half-maximal effect
Procedure, shortened: (§3)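 Luminescence readout at each listed time point; HEK293, 600 cells/well, RealTime-Glo MT reagent added with cells; compounds pinned (23 nL in DMSO) after 5 h at 37 C; continuous culture at 37 C.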

[4] = A CellTox Green Cytotoxicity Assay to monitor cytotoxicity in HEK293 cells - 24 hour (AID 1224875); also: series mostly up to about 77 µM; nearly all actives have a fitted effect of over 45% in size
Procedure, shortened: as §1

[5] = A CellTox Green Cytotoxicity Assay to monitor cytotoxicity in HepG2 cells - 16 hour (AID 1224876); also: nearly all actives have a fitted effect of over 45% in size; also: potency is read from the fitted curve at half-maximal effect
Procedure, shortened: (§4)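 HepG2, 600 cells/well premixed w/ CellTox Green; 5 h settle, 37 C/5% CO2; pintool cpd add (DMSO); 37 C, 40 h; fluorescence read at 0, 8, 16, 24, 32, 40 h.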

[6] = qHTS RealTime-Glo MT Cell Viability Assay in HepG2 cells - 32 hour (AID 1224877); also: nearly all actives have a fitted effect of over 55% in size; also: potency is read from the fitted curve at half-maximal effect
Procedure, shortened: (§5)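 Cell number in HepG2 cultures estimated from NanoLuc luminescence generated by metabolic reduction of a prosubstrate by living cells. The homogeneous, nonlytic format allowed repeated reads at 0, 8, 16, 24, 32 and 40 h of compound exposure.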

[7] = A CellTox Green Cytotoxicity Assay to monitor cytotoxicity in HepG2 cells - 24 hour (AID 1224878); also: nearly all actives have a fitted effect of over 45% in size
Procedure, shortened: as §4

[8] = A CellTox Green Cytotoxicity Assay to monitor cytotoxicity in HepG2 cells - 40 hour (AID 1224879); also: nearly all actives have a fitted effect of over 40% in size; also: potency is read from the fitted curve at half-maximal effect
Procedure, shortened: as §4

[9] = qHTS RealTime-Glo MT Cell Viability Assay in HEK293 cells - 0 hour (AID 1224880)
Procedure, shortened: as §3

[10] = A CellTox Green Cytotoxicity Assay to monitor cytotoxicity in HEK293 cells - 32 hour (AID 1224881); also: nearly all actives have a fitted effect of over 40% in size; also: potency is read from the fitted curve at half-maximal effect
Procedure, shortened: as §1

[11] = A CellTox Green Cytotoxicity Assay to monitor cytotoxicity in HepG2 cells - 0 hour (AID 1224882); also: nearly all actives have a fitted effect of over 35% in size; also: potency is read from the fitted curve at half-maximal effect
Procedure, shortened: as §4

[12] = A CellTox Green Cytotoxicity Assay to monitor cytotoxicity in HEK293 cells - 8 hour (AID 1224884); also: nearly all actives have a fitted effect of over 35% in size
Procedure, shortened: as §1

[13] = qHTS RealTime-Glo MT Cell Viability Assay in HepG2 cells - 16 hour (AID 1224885); also: nearly all actives have a fitted effect of over 50% in size; also: potency is read from the fitted curve at half-maximal effect
Procedure, shortened: as §5

[14] = A CellTox Green Cytotoxicity Assay to monitor cytotoxicity in HEK293 cells - 16 hour (AID 1224888); also: nearly all actives have a fitted effect of over 35% in size
Procedure, shortened: as §1

[15] = qHTS RealTime-Glo MT Cell Viability Assay in HepG2 cells - 0 hour (AID 1224889); also: nearly all actives have a fitted effect of over 50% in size
Procedure, shortened: as §5

[16] = A CellTox Green Cytotoxicity Assay to monitor cytotoxicity in HepG2 cells - 8 hour (AID 1224890); also: nearly all actives have a fitted effect of over 45% in size
Procedure, shortened: as §4

[17] = qHTS RealTime-Glo MT Cell Viability Assay in HepG2 cells - 8 hour (AID 1224873); also: nearly all actives have a fitted effect of over 55% in size
Procedure, shortened: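 HepG2 cells (600/well) mixed with RealTime-Glo MT reagent, settled 5 h at 37 C/5% CO2 before compound addition. Nonlytic NanoLuc luminescence from viable-cell prosubstrate reduction read repeatedly during 40 h treatment at 37 C.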

[18] = A CellTox Green Cytotoxicity Assay to monitor cytotoxicity in HepG2 cells - 32 hour (AID 1224883); also: nearly all actives have a fitted effect of over 50% in size; also: potency is read from the fitted curve at half-maximal effect
Procedure, shortened: as §4

[19] = qHTS RealTime-Glo MT Cell Viability Assay in HEK293 cells - 8 hour (AID 1224887); also: nearly all actives have a fitted effect of over 50% in size; also: potency is read from the fitted curve at half-maximal effect
Procedure, shortened: as §3

[20] = qHTS RealTime-Glo MT Cell Viability Assay in HEK293 cells - 24 hour (AID 1224886); also: nearly all actives have a fitted effect of over 50% in size; also: potency is read from the fitted curve at half-maximal effect
Procedure, shortened: as §2
% is scaled to controls: 0 for no effect and ±100 for the full control effect.

CCCSP(=S)(OCC)Oc1ccc(SC)cc1 (stereo not drawn)
inactive: Potency [1] | Potency [2] | max response [3] 3.34% | Potency [4] | Potency [5] | Potency [6] | Potency [7] | Potency [8] | outcome [9] | Potency [10] | Potency [11] | Potency [12] | Potency [13] | Potency [14] | outcome [15] | Potency [16]

C=CCN1C[C@H](C)N([C@H](c2ccc(C(=O)N(CC)CC)cc2)c2cccc(OC)c2)C[C@H]1C
inactive: Potency [17] | Potency [5] | Potency [6] | Potency [7] | outcome [9] | Potency [11] | Potency [12] | Potency [13] | Potency [14] | outcome [15] | Potency [16]
active: Potency [3] 19 µM | Potency [8] 21.3 µM

CCCC[N+](CCCC)(CCCC)CCCC
inactive: Potency [1] | Potency [17] | Potency [4] | Potency [5] | Potency [6] | Potency [7] | Potency [8] | outcome [9] | Potency [10] | Potency [11] | Potency [18] | Potency [12] | Potency [13] | Potency [19] | Potency [14] | outcome [15] | Potency [16]

C[C@]12CC[C@H]3[C@@H](CCC4=CC(=O)CC[C@@H]43)[C@@H]1CC[C@@H]2OC(=O)CCc1ccccc1
inactive: Potency [2] | Potency [17] | max response [3] 0.945% | Potency [4] | Potency [5] | Potency [6] | Potency [7] | Potency [8] | outcome [9] | Potency [10] | Potency [11] | Potency [18] | Potency [12] | Potency [13] | Potency [20] | Potency [19] | Potency [14] | Potency [16]

C=CCc1ccc(OC(=O)Cc2ccccc2)c(OC)c1
inactive: Potency [1] | Potency [17] | Potency [4] | Potency [5] | Potency [6] | Potency [7] | outcome [9] | Potency [10] | Potency [11] | Potency [12] | Potency [13] | Potency [14] | outcome [15] | Potency [16]

CCCCNC(=O)OCC#CI
active: Potency [1] 54.7 µM and 54.9 µM | Potency [2] 19.4 µM and 21.9 µM | Potency [3] 21.8 µM and 24.5 µM | Potency [6] 6.14 µM and 2.75 µM | Potency [8] 49 µM | Potency [10] 54.9 µM | Potency [18] 54.9 µM | Potency [13] 10.9 µM and 4.9 µM | Potency [20] 21.8 µM and 21.9 µM | Potency [19] 24.5 µM
inactive: Potency [5] | Potency [11] | Potency [12] | Potency [14]

CN1CC[C@]23c4c5ccc(O)c4O[C@H]2[C@@H](O)C=C[C@H]3[C@H]1C5
inactive: Potency [1] | Potency [2] | max response [3] 1.75% | Potency [4] | Potency [5] | Potency [6] | Potency [7] | Potency [8] | outcome [9] | Potency [10] | Potency [12] | Potency [13] | Potency [20] | Potency [19] | Potency [14] | outcome [15] | Potency [16]

COc1ccc(C(=O)c2c(C)n(CCN3CCOCC3)c3ccccc23)cc1
active: Potency [11] 0.952 µM
inactive: Potency [1] | Potency [2] | Potency [4] | Potency [6] | outcome [9] | Potency [10] | Potency [12] | Potency [13] | Potency [19] | Potency [14] | outcome [15]

CN(C)N
active: Potency [5] 54.9 µM
inactive: Potency [2] | Potency [17] | max response [3] 6.16% | Potency [6] | outcome [9] | Potency [11] | Potency [13] | Potency [20] | Potency [19] | Potency [16]

CC(C)C1(C)N=C(c2ncccc2C(=O)O)NC1=O (stereo not drawn)
inactive: Potency [1] | Potency [2] | max response [3] 1.4% | Potency [4] | Potency [5] | Potency [6] | Potency [7] | Potency [8] | outcome [9] | Potency [10] | Potency [11] | Potency [12] | Potency [13] | Potency [20] | Potency [14] | outcome [15] | Potency [16]

C=CCOC(=O)C(C)(C)OC(=O)c1cc(-n2c(=O)cc(C(F)(F)F)n(C)c2=O)ccc1Cl
active: Potency [3] 21.5 µM | Potency [20] 19.1 µM
inactive: Potency [1] | Potency [17] | Potency [4] | Potency [5] | Potency [6] | Potency [7] | Potency [8] | Potency [10] | Potency [11] | Potency [18] | Potency [12] | Potency [13] | Potency [14] | outcome [15] | Potency [16]

O=[N+]([O-])c1cc(Cl)c(Cl)cc1Cl
inactive: Potency [2] | Potency [17] | max response [3] 2.2% | Potency [5] | Potency [6] | Potency [7] | Potency [8] | outcome [9] | Potency [11] | Potency [18] | Potency [12] | Potency [13] | Potency [20] | Potency [19] | Potency [14] | outcome [15] | Potency [16]
